Screens deposited in PubChem by National Center for Advancing Translational Sciences (NCATS).
TGFb SMAD3 inh – inhibitors of TGF-b signaling. HepG2 CAGA-GFP TGF-b/SMAD3 reporter, GFP fluorescence, 18 h; TGF-beta stimulated, 500 pg/mL final. Potency, µM (titrated, usually from 46.1 µM), most hits filed as inhibitors. 410,000 tested, 1.2% active; note: nearly all actives have a fitted effect of over 65% in size
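Cell-based qHTS in HEPG2 carrying a CAGA-GFP Smad reporter; compounds added before 500 pg/mL final TGF-beta, 18 h incubation at 37 degrees C, GFP fluorescence quantified per cell by imaging cytometry.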
HepG2 viability – counter-screen for TGF-b inhibitors: cytotoxicity in HepG2 cells; AID 588856; Potency, µM (top dose mostly 46.1 µM), actives largely listed as cytotoxic; HepG2 CAGA-GFP viability, ATP luminescence, 18 h; 410,000 tested, 0.76% active
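CellTiter-Glo luminescence gave cytotoxicity after 18 hours at 37 degrees C. The cells were HepG2 CAGA-GFP in 1% FBS DMEM, stimulated with 500 pg/mL TGF-beta after compound addition. %Activity was normalised to no-cell wells (complete cell-killing) and DMSO (no toxicity), and curves were fitted and classified.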
D3 antag – blocks the human D3 dopamine receptor; D3R cells, DiscoveRx beta-arrestin luminescence, antagonist mode; hits give low values; 360,000 tested, 2.5% active; AID 652054; P35462; max response, negative = inhibition, %; in the data active = max response below about -50%; inconclusive = no clear call, values can overlap the other calls
Target sequence (P35462 whole entry, looked up): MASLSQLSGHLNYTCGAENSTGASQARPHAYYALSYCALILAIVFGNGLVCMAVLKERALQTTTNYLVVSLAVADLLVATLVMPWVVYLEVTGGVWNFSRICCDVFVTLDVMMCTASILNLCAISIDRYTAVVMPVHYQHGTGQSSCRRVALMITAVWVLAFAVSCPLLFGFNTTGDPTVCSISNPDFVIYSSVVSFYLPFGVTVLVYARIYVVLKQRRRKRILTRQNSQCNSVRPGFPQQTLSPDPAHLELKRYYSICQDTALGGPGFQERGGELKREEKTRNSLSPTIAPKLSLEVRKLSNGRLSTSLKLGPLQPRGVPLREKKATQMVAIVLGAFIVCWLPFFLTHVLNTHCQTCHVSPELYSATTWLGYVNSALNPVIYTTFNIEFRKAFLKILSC
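Cells expressing the human receptor were seeded at 1500 cells/well, incubated overnight at 37 degrees C in 5% CO2, then exposed to library compounds with dopamine controls for 90 minutes at 37 degrees C before luminescent detection.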
ATXN2 expr inh – ATXN2 expression inhibition | Potency, µM (titrated, usually from 57 µM), usual class: inhibitors | HEK-293 ATXN2-luciferase reporter, luminescence, 24 h | 360,000 tested, 0.72% active; note: nearly all actives have a fitted effect of over 55% in size
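ATXN2-luciferase reporter cells (luciferase flanked by upstream and downstream ATXN2 gene portions) were treated 24 h at 37 °C with compounds at up to 57 uM. SteadyGlo luminescence gave expression; GF-AFC fluorescence gave viability.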
ATXN viability – viability counter-screen for ATXN expression inhibitors; S2 cells (HEK-293 line with an ATXN2-luciferase reporter) viability, CellTiter-Fluor protease fluorescence, 24 h; Potency, µM (doses to about 56.7 µM), hits mostly cytotoxic; 400,000 tested, 0.49% active; note: nearly all actives have a fitted effect of over 40% in size
DRD3 agonist – D3 dopamine receptor (human) agonism | P35462 | D3R DiscoveRx beta-arrestin cells, luminescence, 90 min | max activation, % | 410,000 tested, 0.58% active | AID 652048; in the data active = max activation above about 30%
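Agonist-mode cell screen: cells plated at 1500/well and incubated overnight at 37 °C, then exposed to library compounds for 90 min at 37 °C. Detection reagent was added for 30–60 min at room temperature, and luminescence was read.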
A number is an active result; n = inactive; u = inconclusive; x = no result shown; ! = not active in a repeat. Sampled rows, rich in hits. Any-hit rate of the full collection: about 4.8%. Unless noted, calls come from the whole dose curve; as a rule, active = well fitted curve in the direction sought with a large enough effect; inconclusive = small, poorly fitted or top-dose-only effect, or another doubt; inactive = no such curve, though single readings can be large; an effect the other way counts as inactive or inconclusive.

SMILES	TGFb SMAD3 inh	HepG2 viability	D3 antag	ATXN2 expr inh	ATXN viability	DRD3 agonist
CC(=O)c1ccc(N=Nc2ccc(C)cc2)cc1	n	n	n	n	n	n
c1ccc(COc2ccc(OCCCN3CCCC3)cc2)cc1	n	n	u	n	u	n
COc1cccc(Nc2nc(C(N)COCc3ccccc3)cs2)n1 (configuration not stated)	u	11µM	n	n	n	n
Oc1ccc(C=NCC2COc3ccccc3O2)cc1 (configuration not stated)	n	n	n	n	n	n
CC(C)c1ccc(OCCCCN2CCCCC2)cc1	n	n	-88	n	n	n
Cc1ccccc1NC(=O)CC1SC(=O)N(c2ccccc2)C1=O (configuration not stated)	n	n	-91.9	n	n	n
COc1ccc(CNCCC(c2ccc(OC)cc2)c2ccccc2OC)cc1 (configuration not stated)	u	11.2µM	n	n	u	n
O=S(=O)(NCCCCNS(=O)(=O)c1cccc2cccnc12)c1cccc2cccnc12	n	n	x	x	x	x
Cc1c(NC(=O)Nc2ccc(Cl)c(Cl)c2)sc(=S)n1C	u	n	-73	u	x	n
CC(C(=O)Nc1ccc(S(=O)(=O)N2CCCC2)cc1)N1CCc2ccccc2C1 (configuration not stated)	n	n	u	x	n	n
Cc1ccc(NC(=O)CN2C(=O)COc3ccc(S(=O)(=O)N4CCCCCC4)cc32)cc1Cl	10µM	n	x	x	x	n
Cc1ncc(C23CC4CC(CC(C4)C2)C3)[nH]1	n	n	-55	n	n	n
S=C(Nc1ccccc1)c1ccccn1	11.2µM	n	n	n	u	n
Cc1[nH]c2c(Cl)cccc2c(=O)c1CN1CCCC1	n	n	-65.3	n	n	n
O/N=C(/C[n+]1cccc(Br)c1)c1ccc2ccccc2c1	n	n	x	x	x	x
CC(Sc1nc(-c2ccccc2)cc(C(F)(F)F)n1)C(=O)N1CCCC1 (configuration not stated)	n	n	n	n	n	n
CC(C)Cn1c(N)c(C(=O)CSc2nc3ccccc3n2C)c(=O)n(C)c1=O	n	n	-53.8	n	n	n
CCn1c(=O)c2cc(C(=O)N(CC(C)C)CC(C)C)sc2c2ccccc21	u	n	x	n	n	n
COc1ccccc1-c1cccc(-c2nc(C(=O)Nc3nccs3)cc3c2[C@@H](CCO)N(C(C)=O)C3)c1	x	x	n	n	n	n
CCCCCCC[N+](CC)(CC)CCCCc1ccc(Cl)cc1	n	n	u	22µM!	u	n
Cc1cccc(NC(=O)CSc2cn(CC(=O)N3CCOCC3)c3ccccc23)c1C	n	n	x	x	x	n
CC(C)[C@H]1CN=C2N(CCNC(=O)CCC3CCCCC3)[C@H](Cc3ccc(O)cc3)CN21	n	n	-82.8	n	n	n
O=S(=O)(Nc1ccc(C(O)(C(F)(F)F)C(F)(F)F)cc1)c1ccc(Cl)c2nonc12	u	20µM	n	17.8µM	x	n
COc1ccccc1-n1c(/C=C/c2c(C)n(C)c3ccccc23)nc2ccccc2c1=O	u	n	x	x	x	n
COc1cccc(C(=O)c2cn(CC(=O)NCc3ccccc3)c3nc(C)ccc3c2=O)c1	n	n	x	x	x	n
CN(C)c1ccc(C(=O)NCc2ccc3c(c2)CCN3C(=O)c2ccccc2)cc1	n	n	x	x	x	n
CCN(CC)CCNC(=O)C12CC3CC(CC(C3)C1)C2	n	n	-63	n	u	n
CC12CCC=CC1C(c1ccc(F)c(Br)c1)N(Cc1ccccc1)C2=O (configuration not stated)	u	n	x	x	x	x
CC(C)Cn1c(CNC(=O)c2ccccc2)nc2ccccc21	n	n	-56	n	n	n
